Experimental data reported in PubChem BioAssay AID652017 (The Scripps Research Institute Molecular Screening Center, 2013).
The campaign covered roughly 370,000 compounds. About 3,800 (1%) were called active. The sample as a whole holds a higher share of actives than the screen did. Unmarked numbers belong to inactive results. Rule as the data show it: active = activation above about 7.8%; inactive = the rest.

Experiment: SMARCA2 (BRM) function activators, primary screen, cell-based, luminescence, high throughput (AID 652017);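 also: 0% = vehicle wells and 100% = reference activator wells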
Details: MG213 cells, MMTV-luciferase reporter, dexamethasone, overnight; at 9.1 µM; hits give high values
With O=C(NCCC1=CCCCC1)C1CCN(S(=O)(=O)c2ccc(Cl)s2)CC1 the activation was -6.89%. Compound Cc1ccc(C2=CCN(C)C(=O)N2c2ccc(Cl)cc2)cc1 has an activation of 1.89%. With Cc1nn(C(C)C(=O)NCCC2=CCCCC2)c(=O)c2nn(-c3ccccc3)c(C)c12 (stereo not given) the activation was 0.01%. Work on N#C/C=C1\Sc2ccccc2C(=O)N1CC(=O)N1CCN(S(=O)(=O)c2ccccc2)CC1 yielded an activation of 6.51%. CC(=O)C1(C(=O)Nc2nccs2)CC(c2ccccc2C(F)(F)F)=NO1 (stereo not given) gave an activation of -1.46%. In the case of COC(=O)C1C(=O)c2c([nH]c(C(=O)OCCSC)c2C)CC1C (stereo not given), the activation is reported as 15.2% (active). For CCCCN1CCN(C(=O)c2ccc3c(c2)NC(=O)C(C)(C)O3)CC1, the activation was 2.59%. In the case of COc1ccc(-n2c(SCC(=O)Nc3ccc4c(c3)OCCO4)nnc2-c2ccc(Cl)cc2)cc1, the activation is reported as -0.28%. With CC(C)(C)C(=O)CSc1nc2ccccc2o1 the activation was 8.4% (active). In the case of COc1ccc(S(=O)(=O)N(CC(=O)N/N=C/c2ccc(C(=O)O)cc2)Cc2ccccc2)cc1OC, the activation is reported as 0.18%. Work on Cn1nc(C(F)(F)F)c2cc(NC(=O)OCC(C)(C)C)sc21 yielded an activation of 7.24%. Work on CCC(CO)Nc1cccc2c1S(=O)(=O)N(Cc1cn(Cc3ccccc3C(F)(F)F)nn1)Cc1ccccc1O2 (stereo not given) yielded an activation of -1.93%. With COc1cccc(-c2cnc(OC(C)(C)C)nc2OC(C)(C)C)c1 the activation was -2.58%. In the case of C=CCN1C(C(=O)OC)CN(Cc2cn(Cc3ccccc3)nn2)CCS1(=O)=O (stereo not given), the activation is reported as 1.74%. In the case of O=C(NC1CCC1)c1ccc(C#Cc2cccc(F)c2)c[n+]1[O-], the activation is reported as -2.93%. For O=C(CCCCO)c1ccc(O)c(Cl)c1, the activation was -1.51%. Work on CC1CC(C)CN(CCC(=O)Nc2ccc3c(c2)CCC3)C1 (stereo not given) yielded an activation of -0.27%. COc1ccc(S[C@]2(C(=O)N(C)C)CC(=O)N(c3ccc(OC)cc3)[C@@H]2c2ccc(OC)cc2)cc1 showed an activation of 2.23%. In the case of Cc1cc(C)nc(Nc2n[nH]c(-c3ccccc3N)n2)n1, the activation is reported as 8.89% (active). With Cc1cc(C)n2nc(CNS(=O)(=O)c3c(F)c(F)c(F)c(F)c3F)nc2n1 the activation was 9.77% (active). With O=C(CCCCCCCC(=O)N1CCCCC1)N1CCCCC1 the activation was -4.31%. In the case of COc1ccc2nc(/N=C(\N)NC(=O)Nc3ccccc3)nc(C)c2c1, the activation is reported as 28.8% (active). Work on COc1ccc(CCNC(=O)CSc2nc3c([nH]2)c(=O)n(C)c(=O)n3C)cc1 yielded an activation of -2.8%. Compound C[C@]1(C(=O)NCCc2c[nH]c3ccccc23)C=C[C@@H](Cc2ccccc2)N1C(=O)c1ccccc1 has an activation of 1.41%. In the case of O=C(Nc1ccccc1C(F)(F)F)c1cc(-c2ccc(O)cc2)on1, the activation is reported as 1.17%.
